# ± gives the standard deviation of the averaged measurements.
# Experiments:
# [1] = tested on: IL-6-GFP PC-9GR; experiment: cell viability (CCK-8 OD) relative to DMSO control (fraction of control); higher = more viable cells; conditions: compound concentration: 10 uM; treatment time: 48 h
# In short: (§1)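 In 96-well plates, 3000 cells/well of PC-9 or PC-9GR lung cancer cells with lentiviral IL-6-GFP overexpression received each compound of a purchased 510-compound library at a final 10 μM for 48 h. Viability, measured by CCK-8 absorbance, is each well's optical density relative to the vehicle control well. Data come from two independent replicates.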
# [2] = tested on: IL-6-GFP PC-9; experiment: as above; conditions: compound concentration: 10 uM; treatment time: 48 h
# In short: as §1
Structure (SMILES),cell viability [1],cell viability [2]
COC(=O)CC(O)(CCCC(C)(C)O)C(=O)OC1C(OC)=CC23CCCN2CCc2cc4c(cc2C13)OCO4 (stereo not given) [Homoharringtonine],0.275 ± 0.17,0.358 ± 0.042
O=C(Nc1cnn2ccc(N3CCCC3c3cc(F)ccc3F)nc12)N1CCC(O)C1.O=S(=O)(O)O (stereo not given) [Larotrectinib (LOXO-101) sulfate],0.802 ± 0.05,1.14 ± 0.12
CS(=O)(=O)O.N#CC1(c2ccc(NC(=O)c3cccnc3NCc3ccncc3)cc2)CCCC1,1.32 ± 0.072,0.887 ± 0.084
CN1CCC(=C2c3ccccc3CCc3sccc32)CC1.O=C(O)CC(O)C(=O)O [Pizotifen Malate],1.41 ± 0.064,1.22 ± 0.16
COc1cc2nccc(Oc3ccc(NC(=O)Nc4cc(C)on4)c(Cl)c3)c2cc1OC [Tivozanib (AV-951)],0.792 ± 0.15,0.353 ± 0.036
C=C(NC(=O)C(=C)NC(=O)c1csc(C2=NC3c4csc(n4)C4NC(=O)c5csc(n5)C(C(C)(O)C(C)O)NC(=O)C5CSC(=N5)/C(=C/C)NC(=O)C(C(C)O)NC(=O)c5csc(n5)C3(CC2)NC(=O)C(C)NC(=O)C(=C)NC(=O)C(C)NC(=O)C(C(C)CC)NC2C=Cc3c(C(C)O)cc(nc3C2O)C(=O)OC4C)n1)C(N)=O (stereo not given) [Thiostrepton],0.184 ± 0.083,0.412 ± 0.15
O=C(CCCc1ccccc1)[O][Na] [Sodium Phenylbutyrate],0.51 ± 0.067,0.0369 ± 0.035
CC(C)c1c(C(=O)Nc2ccccc2)c(-c2ccccc2)c(-c2ccc(F)cc2)n1CCC(O)CC(O)CC(=O)O (stereo not given) [atorvastatin],0.904 ± 0.21,0.866 ± 0.015
Nc1nnc(-c2cccc(Cl)c2Cl)c(N)n1 [Lamotrigine],1.12 ± 0.3,1.05 ± 0.16
O=C(OCC1OC(OC(=O)c2cc(O)c(O)c(OC(=O)c3cc(O)c(O)c(O)c3)c2)C(OC(=O)c2cc(O)c(O)c(OC(=O)c3cc(O)c(O)c(O)c3)c2)C(OC(=O)c2cc(O)c(O)c(OC(=O)c3cc(O)c(O)c(O)c3)c2)C1OC(=O)c1cc(O)c(O)c(OC(=O)c2cc(O)c(O)c(O)c2)c1)c1cc(O)c(O)c(OC(=O)c2cc(O)c(O)c(O)c2)c1 (stereo not given) [Tannic acid],1.05 ± 0.11,1.2 ± 0.23
Nc1ccc(C(=O)[O-])c(O)c1.[Na+] [Sodium 4-Aminosalicylate],1.02 ± 0.3,0.895 ± 0.055
CC/C(=C(/CC)c1ccc(O)cc1)c1ccc(O)cc1 [Diethylstilbestrol],1.13 ± 0.038,1.18 ± 0.19
Cc1nc(NC(=O)N2CCCC2C(N)=O)sc1-c1ccnc(C(C)(C)C(F)(F)F)c1 (stereo not given) [Alpelisib (BYL719)],0.983 ± 0.067,0.934 ± 0.11
O=C(c1cc(Cc2n[nH]c(=O)c3ccccc23)ccc1F)N1CCN(C(=O)C2CC2)CC1,1.09 ± 0.081,1.16 ± 0.37
C=C1C(=O)OC2C1CCC(=C)C1CCC(=C)C12 (stereo not given) [Dehydrocostus Lactone],0.75 ± 0.052,0.808 ± 0.077
CCC1(O)C(=O)OCc2c1cc1n(c2=O)Cc2cc3c(CN(C)C)c(O)ccc3nc2-1.Cl (stereo not given) [Topotecan HCl],0.451 ± 0.033,0.355 ± 0.11
NCCNc1ccc(NCCN)c2c1C(=O)c1ccncc1C2=O.O=C(O)/C=C\C(=O)O.O=C(O)/C=C\C(=O)O [Pixantrone Maleate],0.168 ± 0.39,0.3518 ± 0.00067
CCN1CCN(Cc2ccc(Nc3ncc(F)c(-c4cc(F)c5nc(C)n(C(C)C)c5c4)n3)nc2)CC1.CS(=O)(=O)O,0.42 ± 0.27,0.415 ± 0.016
Cc1c(O)c(C)c2c(c1O)C(=O)CC(c1ccc(O)cc1)O2 (stereo not given) [Farrerol],1.19 ± 0.11,1.05 ± 0.037
CC1=C(/C=C/C(C)=C/C=C/C(C)=C/C(=O)Nc2ccc(O)cc2)C(C)(C)CCC1 [Fenretinide],0.47 ± 0.12,0.449 ± 0.14

# — the supplement of paper PMC8866396
